Assay [1] in a line: qHTS assay for small molecules that induce genotoxicity in human embryonic kidney cells expressing luciferase-tagged ATAD5 (AID 651632). Note: % is set by controls: 0 for no effect and ±100 for the full control effect; nearly all actives have a fitted effect of over 15% in size. The method, boiled down: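 ATAD5-luc HEK293T, 2,000 cells/well; cpd or DMSO pin-transferred; 16 hr, 37C/5% CO2; Amplite 30 min RT; luminescence.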
For orientation: In qHTS, concentration-response curves come from the screen itself.

A short description of assay [2]: qHTS assay for small molecule agonists of the p53 signaling pathway - cell viability (AID 651633; calls by dose curve; note: nearly all actives have a fitted effect of over 30% in size; note: potency is the fitted concentration of half-maximal effect). The method, boiled down: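 Viability counter-read: CellTiter-Glo luminescence (30 min, room temperature) in the same p53RE-bla plates. These plates had been exposed to compounds for 16 h at 37 C.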
The nature of assay [3]: qHTS assay for small molecules that induce genotoxicity in human embryonic kidney cells expressing luciferase-tagged ATAD5 - cell viability (AID 651634; calls by dose curve; note: % is set by controls: 0 for no effect and ±100 for the full control effect; nearly all actives have a fitted effect of over 25% in size). The method, boiled down:
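Fluorescence from CellTiter-Fluor, reporting protease activity within live cells, served as the viability read-out. HEK293T cells carrying luciferase-tagged ATAD5 had been treated with compound for 15.5 hr at 37C.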

Assay [4] in a line: qHTS assay to test for compound auto fluorescence at 590 nm (red) in HepG2 cells (AID 720674). Note: % is set by controls: 0 for no effect and ±100 for the full control effect. The method, boiled down:
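We screened compounds on adherent HepG2 cells, incubating them for an hour at 37 C in 5% CO2 before reading emission at 590 nm under 540 nm excitation; values reflect equivalence to Rose Bengal sodium fluorescence.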

Assay [5] in a line: qHTS assay to test for compound auto fluorescence at 535 nm (green) in HepG2 cells (AID 720675). Note: % is set by controls: 0 for no effect and ±100 for the full control effect.
The nature of assay [6]: qHTS assay to test for compound auto fluorescence at 590 nm (red) in HEK293 cells (AID 720679). Note: % is set by controls: 0 for no effect and ±100 for the full control effect. The method, boiled down: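 Red autofluorescence, HEK293 cells: 2,000 cells/well; attach 4-5 hr 37C; add 23 nL cpd or DMSO; incubate o/n 37C 5% CO2; read Ex540/Em590; Rose Bengal sodium reference.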
The nature of assay [7]: qHTS assay to test for compound auto fluorescence at 535 nm (green) in HEK293 cells (AID 720680). Note: % is set by controls: 0 for no effect and ±100 for the full control effect.
A short description of assay [8]: qHTS assay to test for compound auto fluorescence at 460 nm (blue) in HEK293 cell free culture (AID 720681). Note: % is set by controls: 0 for no effect and ±100 for the full control effect. In outline:
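Blue fluorescence (Ex 405/Em 460 nm, triamterene-equivalent) was read immediately after pin transfer of compound or DMSO into medium (DMEM, 10% FBS) without cells.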

Assay [9] can be described thus: qHTS assay to test for compound auto fluorescence at 535 nm (green) in HEK293 cell free culture (AID 720682). Note: % is set by controls: 0 for no effect and ±100 for the full control effect. The method, boiled down:
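Intrinsic compound fluorescence is measured in culture medium containing 10% FBS, with excitation at 485 nm and detection at 535 nm, referenced to fluorescein.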

Assay [10] is described as follows: qHTS assay to test for compound auto fluorescence at 590 nm (red) in HEK293 cell free culture (AID 720683). Note: % is set by controls: 0 for no effect and ±100 for the full control effect. The method, boiled down:
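Red-channel autofluorescence of compounds in culture medium (DMEM, 10% FBS), no cells, measured at 540/590 nm. Rose Bengal sodium is the reference fluorophore for equivalence.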

Assay [11] is described as follows: qHTS assay to test for compound auto fluorescence at 590 nm (red) in HepG2 cell free culture (AID 720684). Note: % is set by controls: 0 for no effect and ±100 for the full control effect. The method, boiled down: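 Plate contents were MEM with 10% FBS plus test compound or DMSO, no cells. Fluorescence was recorded with 540 nm excitation and 590 nm emission.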
Assay [12] is described as follows: qHTS assay to test for compound auto fluorescence at 460 nm (blue) in HepG2 cell free culture (AID 720685). Note: % is set by controls: 0 for no effect and ±100 for the full control effect. In outline:
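Compound (23 nL) or DMSO pinned into cell-free MEM with 10% FBS; blue fluorescence read at 405/460 nm excitation/emission, expressed as auto-fluorescence equivalency to triamterene.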

Assay [13] is described as follows: qHTS assay to test for compound auto fluorescence at 535 nm (green) in HepG2 cell free culture (AID 720686). Note: % is set by controls: 0 for no effect and ±100 for the full control effect.
The nature of assay [14]: qHTS assay to test for compound auto fluorescence at 460 nm (blue) in HepG2 cells (AID 720687). Note: % is set by controls: 0 for no effect and ±100 for the full control effect. The method, boiled down:
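Blue-channel autofluorescence (Ex/Em 405/460 nm, triamterene-equivalent) was measured after 1 hr compound exposure at 37 C, 5% CO2. Cells were HepG2, plated overnight at 37 C in MEM plus 10% FBS.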

Assay [15] concerns the target Glucocorticoid receptor (Homo sapiens) (UniProt P04150). In words: qHTS assay to identify small molecule agonists of the glucocorticoid receptor (GR) signaling pathway (AID 720691; active = well fitted activation curve with a large enough effect in the signal ratio in the repeat runs, not every such curve was filed as active; the % refers to the signal ratio; note: % is set by controls: 0 for no effect and ±100 for the full control effect). The method, boiled down: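 Fluorescence intensity from LiveBLAzer B/G FRET substrate (2 h, room temperature) reports beta-lactamase expression driven by the glucocorticoid response element in GR-bla HeLa cells after 18 h compound exposure at 37 C.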

A short description of assay [16]: qHTS assay to test for compound auto fluorescence at 460 nm (blue) in HEK293 cells (AID 720678). Note: % is set by controls: 0 for no effect and ±100 for the full control effect. In outline: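 Intrinsic compound fluorescence is recorded in live HEK293 cultures after overnight incubation at 37C, 5% CO2, using excitation 405 nm and emission 460 nm. Values are referenced to triamterene.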
Assay [17] can be described thus: qHTS assay for small molecule disruptors of the mitochondrial membrane potential (AID 720635). Note: potency is the fitted concentration of half-maximal effect. In outline: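 Mitochondrial membrane potential tracked with Mito-MPS dye, red aggregates (ex 540/em 590 nm) against green monomers (ex 490/em 535 nm). Compound treatment 1 hr at 37C, dye 30 min in HepG2.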
The nature of assay [18]: qHTS assay for small molecule disruptors of the mitochondrial membrane potential - cell viability (AID 720634; calls by dose curve;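 note: human HepG2 liver cancer cells; series mostly up to about 83 µM; % is set by controls: 0 for no effect and ±100 for the full control effect; nearly all actives have a fitted effect of over 20% in size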). In outline: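 Cells: HepG2, 2,000/well, attached overnight. Compound 1 hr, 37 C/5% CO2. +m-MPI dye, +CellTiter-Glo 30 min RT. Readout: luminescence (ATP).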

Where “and” joins values, the source holds several entries; their conditions need not be identical. Identical values can stand only once. Records with an inconclusive call do not appear. Some structures have more than one record in an assay (separate samples or runs), and their calls can disagree. Calls of active or inactive are those of the source. Unless noted, calls come from the whole dose curve; as a rule, active = well fitted curve in the direction sought with a large enough effect in the repeat runs; inconclusive = weak or mixed curves; inactive = no such curve, though single readings can be large; an effect the other way counts as inactive or inconclusive.

Glucocorticoid receptor (Homo sapiens), sequence (P04150 whole entry, looked up): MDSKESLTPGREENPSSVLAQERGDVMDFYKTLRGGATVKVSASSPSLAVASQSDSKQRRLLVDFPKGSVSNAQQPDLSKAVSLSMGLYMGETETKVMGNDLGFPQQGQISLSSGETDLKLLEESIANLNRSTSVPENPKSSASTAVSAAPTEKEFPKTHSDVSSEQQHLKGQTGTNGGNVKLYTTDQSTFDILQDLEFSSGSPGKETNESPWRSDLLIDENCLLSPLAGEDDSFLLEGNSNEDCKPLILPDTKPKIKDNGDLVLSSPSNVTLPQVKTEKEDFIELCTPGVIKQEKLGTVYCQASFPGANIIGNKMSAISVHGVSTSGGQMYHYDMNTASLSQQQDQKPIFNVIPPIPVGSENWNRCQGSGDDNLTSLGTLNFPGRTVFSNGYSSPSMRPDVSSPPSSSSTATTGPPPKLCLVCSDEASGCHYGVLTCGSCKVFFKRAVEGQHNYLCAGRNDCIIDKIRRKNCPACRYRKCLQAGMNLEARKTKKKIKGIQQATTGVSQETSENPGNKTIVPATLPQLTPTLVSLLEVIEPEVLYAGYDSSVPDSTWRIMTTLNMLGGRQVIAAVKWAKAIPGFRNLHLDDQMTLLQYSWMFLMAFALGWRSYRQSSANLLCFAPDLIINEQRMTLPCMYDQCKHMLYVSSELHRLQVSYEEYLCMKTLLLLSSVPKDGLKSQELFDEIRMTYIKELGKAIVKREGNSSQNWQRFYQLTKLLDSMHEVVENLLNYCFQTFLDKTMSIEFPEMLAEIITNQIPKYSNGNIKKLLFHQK

`S=C([S-])NCCNC(=S)[S-].S=C([S-])NCCNC(=S)[S-].[Mn+2].[Zn+2]`: the Potency result in [1], in assay [2], in assay [3], in [4], in [5] and in assay [6] was “inactive” throughout. Also, the Potency result in assay [7], in assay [8], in [9], in [10], in [11] and in assay [12] was “inactive” in each case. Moreover, the Potency entry in assay [13], in assay [14] and in assay [15] was “inactive” in each case.

With `O=C(O)c1cc(O)c2ccccc2c1O`, the Potency result in assay [1], in assay [3], in assay [4], in [5], in [16] and in [6] was “inactive” in each case. Besides, the Potency entry in [7], in assay [8], in assay [9], in [10], in assay [11] and in assay [12] was “inactive” in each case. Further, the Potency entry in assay [13] and in assay [14] was “inactive” in each case. Further, the Potency in assay [2] was 30.6 µM (active).

As to `CCO[C@@H]1O[C@H](C(COCc2ccccc2)OCc2ccccc2)[C@H](OCc2ccccc2)[C@H]1O` (stereo partly drawn), the Potency result in [1], in assay [2], in [3] and in assay [15] was “inactive” throughout. Moreover, the Potency in assay [17] is 11.4 µM (active). Further, the fluorescence, relative to Rose Bengal in assay [4] is -0.664% [at 18.6 µM] (inactive). Also, the figures for the fluorescence, % of fluorescein control in [5] and in [13] were -0.0707% [at 18.6 µM] (inactive) and -0.102% [at 18.6 µM] (inactive), respectively. Also, the fluorescence, % of triamterene in [16] is -0.0314% [at 18.6 µM] (inactive). Moreover, the fluorescence, % of fluorescent control was 0.894% [at 18.6 µM] (inactive) in [6]; 0.118% [at 18.6 µM] (inactive) in assay [8]; -0.0196% [at 18.6 µM] (inactive) in assay [10]; -0.0414% [at 18.6 µM] (inactive) in assay [12]; -0.0213% [at 18.6 µM] (inactive) in assay [14]. In [7], the fluorescence, % of fluorescein was -0.012% [at 18.6 µM] (inactive). Moreover, in assay [9], the activity change is -0.0677% [at 18.6 µM, stronger effect = higher value] (inactive). Further, in assay [11], the fluorescence, % of Rose Bengal is -0.0599% [at 18.6 µM] (inactive).

As for `C#C[C@]1(O)CC[C@H]2[C@@H]3[C@H](C)CC4=C(CCC(=O)C4)[C@H]3CC[C@@]21C`, the Potency result in [1], in assay [3], in [18], in assay [4], in assay [5] and in assay [16] was “inactive” each time. Further, the Potency result in assay [6], in assay [7], in assay [8], in assay [9], in assay [10] and in [11] was “inactive” throughout. Besides, the Potency result in assay [12], in assay [13] and in assay [14] was “inactive” each time.

Take `Cc1ccc(O)c(O)c1`: the Potency result in [1], in assay [3], in [18], in assay [4], in assay [5] and in [16] was “inactive” throughout. In addition, the Potency entry in assay [6], in assay [7], in [8], in assay [9], in assay [10] and in assay [11] was “inactive” in each case. The Potency entry in [12], in assay [13] and in assay [14] was “inactive” throughout.

Turning to `O=C1CCc2cc(OCCCCc3nnnn3C3CCCCC3)ccc2N1`, the Potency entry in assay [1], in assay [3], in assay [18], in assay [4], in [5] and in [16] was “inactive” in each case. For the same compound, the Potency entry in assay [6], in [7], in assay [8], in [9], in [10] and in assay [11] was “inactive” in each case. Also, the Potency result in assay [12], in [13], in [14] and in assay [15] was “inactive” in each case.

With `O=C1c2ccccc2C(=O)N1SC1CCCCC1`, the Potency entry in assay [1], in [3], in assay [4], in [5], in assay [6] and in [7] was “inactive” each time. The Potency result in [8], in [9], in assay [10], in assay [11], in assay [12] and in assay [13] was “inactive” each time. For the same compound, the Potency result in assay [14] was “inactive”. The Potency is 68.5 µM (active) and inactive in [2]; 54.4 µM (active) and 48.6 µM (active) in [17].

Values taken from PubChem BioAssay (Tox21).
